For 91 compounds, activity, negative = inhibition and AC50 results are on record in PubChem BioAssay AID1851 (National Center for Advancing Translational Sciences (NCATS), 2009).

Screen size: about 16,000 compounds; about 2,600 (16%) were called active. Another 20% or so got no clear call; they are omitted. Calls follow the shape of the dose curve; as a rule, active = well fitted curve in the direction sought with a large enough effect; inconclusive = small, poorly fitted or top-dose-only effect, or effect the other way; inactive = no such curve, though single readings can be large or run the other way. These entries were drawn from the full list.

As a reminder, the AC50 is the concentration at which the activity in the assay is half-maximal.
% is scaled to controls: 0 for no effect and ±100 for the full control effect.

For the test, the target named is Cytochrome P450 2D6 (Homo sapiens) (UniProt P10635). As to the kind of experiment: Cytochrome panel assay with activity outcomes. The settings on record: recombinant CYP, pro-luciferin dealkylation, luminescence, p450-cyp2d6; series mostly up to 57.1 µM.
Cytochrome P450 2D6 (Homo sapiens), sequence (P10635 whole entry, looked up): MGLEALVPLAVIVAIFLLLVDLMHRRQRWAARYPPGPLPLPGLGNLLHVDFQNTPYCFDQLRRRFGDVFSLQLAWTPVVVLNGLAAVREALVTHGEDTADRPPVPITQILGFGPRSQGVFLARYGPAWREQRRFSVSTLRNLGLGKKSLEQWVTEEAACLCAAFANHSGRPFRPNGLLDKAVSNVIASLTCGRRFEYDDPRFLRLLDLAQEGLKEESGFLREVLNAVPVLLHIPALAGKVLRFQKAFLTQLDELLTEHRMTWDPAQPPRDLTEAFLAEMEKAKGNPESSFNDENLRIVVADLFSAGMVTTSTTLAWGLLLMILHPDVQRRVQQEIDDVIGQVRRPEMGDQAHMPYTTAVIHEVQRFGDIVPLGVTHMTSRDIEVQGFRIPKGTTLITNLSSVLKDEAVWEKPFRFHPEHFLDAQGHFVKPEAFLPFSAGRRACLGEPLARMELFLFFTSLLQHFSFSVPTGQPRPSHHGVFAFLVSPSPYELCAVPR
For the compound `O=C(O)CC12C[C@H]3C[C@@H](CC(O)(C3)C1)C2`, the activity, negative = inhibition was 1.29% [at 11.4 µM] (inactive).
Same read-out and setting: the value for `CC1(C)S[C@@H]2[C@H](NC(=O)[C@H](C(=O)O)c3ccsc3)C(=O)N2[C@H]1C(=O)O` was -1.54% [at 25.6 µM] (inactive); that for `O=C1C2=CC[C@H]3C(=O)N(c4cccc(Oc5ccccc5)c4)C(=O)[C@@H]3[C@@H]2[C@H](O)[C@@H]2O[C@H]12` was 1.91% [at 11.4 µM] (inactive).
`COC(=O)[C@@]1(Cc2ccc(OC)cc2)[C@@H]2[C@@H](CC(=O)[C@H]2CC(=O)C(=O)N(C)C)CN1C(=O)c1ccccc1`: the AC50 entry is “inactive”.
Still for that read-out and setting: the value for `C/C(=N\NC(=O)c1ccc(Br)cc1)c1ccccc1` was “inactive”; that for `CC1(C)CO[C@H](CC(=O)O)CN1` was 0.00631 µM (active).
Consider `CSc1nc2cc(S(=O)(=O)N3CCCCC3)ccc2s1`, for which the activity, negative = inhibition is 11.3% [at 11.4 µM] (inactive).
For `c1ccc2c(c1)c1ccccc1n2Cn1c2ccccc2c2ccccc21`, the activity, negative = inhibition was -12.9% [at 11.4 µM] (inactive).
Regarding `COCCSc1nnc(NC(=O)C(C)(C)C)s1`, the AC50 entry was “inactive”.
On the same count and under the same terms, the entry for `Cc1ccc(C)c(N(CC(=O)NC2CCCC2)C(=O)c2cc3cc4cccc(C)c4nc3s2)c1` is “inactive”; for `COCC(=O)N1CCC[C@@]2(CCN(Cc3ccccc3OC)C2)C1` it is 6.31 µM (active).
Still for that read-out and setting: the value for `Cc1cc(C)c(S(=O)(=O)Nc2cccc(C(F)(F)F)c2)c(C)c1` was “inactive”.
In the case of `CNc1ccnc(-c2ccccc2OC)n1`, the AC50 was 5.01 µM (active).
For the compound `CCOc1ccc(CC(=O)C2C(=O)CCCC2=O)cc1OCC`, the AC50 entry is “inactive”.
On to `Clc1ccccc1-c1cc(NCCN2CCOCC2)ncn1`, for which the AC50 result was “inactive”.
On to `CN(C)c1ncc2nc(-c3cc(F)cc(F)c3)c(=O)n(CCC#N)c2n1`, for which the AC50 result was “inactive”.
Turning to `c1c[nH]c(CN2CCOCC2)n1`, the activity, negative = inhibition is -10.1% [at 11.4 µM] (inactive).
Take `O=C(N/N=C(\c1ccccc1)c1cccnc1)C(O)(c1ccccc1)c1ccccc1`: the AC50 entry was “inactive”.
On the same count and under the same terms, the value for `O=C(Nc1cccc(F)c1)N1CCCC2(CCN(C(=O)c3cnccn3)CC2)C1` was “inactive”; that for `COc1ncc2ncc(=O)n(C)c2n1` was “inactive”.
On to `Cc1nc2cnc(N(C)C)nc2n(CCC#N)c1=O`, for which the AC50 entry was “inactive”.
For `COCc1nnc(NC(=O)CSc2ccc(C)cc2)s1`, the AC50 result is “inactive”.
With `Cn1cc(-c2nc3cnc(Oc4ccccc4)nc3n(C3CC3)c2=O)c2ccccc21`, the AC50 entry was “inactive”.
On to `CCOc1ccc(NC2=NCC(=O)N2Cc2cccs2)cc1`, for which the AC50 is 7.08 µM (active).
As to `COCCNc1ccnc(-c2c(C)noc2C)n1`, the AC50 result is “inactive”.
Same read-out and setting: the value for `COc1ncc2nc(C)c(=O)n(CCc3ccccc3)c2n1` was “inactive”; that for `CN1CCN(c2ncc3nc(-c4cn(C)c5ccccc45)c(=O)n(CCc4ccccc4)c3n2)CC1` was “inactive”; that for `COC(=O)N1CCC2(CCCN(c3ccc(-c4ccccc4)cc3)C2)CC1` was “inactive”.
Turning to `CCOC(=O)c1ccc(-c2ccc(CO)o2)cc1`, the AC50 result is “inactive”.
Still for that read-out and setting: the value for `CC(C)Cn1c(C(C)C)nc([N+](=O)[O-])c1S(=O)(=O)c1ccc(F)cc1` was “inactive”.
On to `Cc1ccc(OCC(=O)NNC(=O)CCC(=O)Nc2ccc(C)cc2C)cc1`, for which the AC50 entry is “inactive”.
For `COc1ccccc1N(CC(=O)NCC1CCCO1)C(=O)CNS(=O)(=O)c1ccc(C)cc1` (stereo unspecified), the AC50 entry is “inactive”.
For `CNc1ncnc2ccc(-c3ccccc3CN(C)C)cc12`, the AC50 was 10 µM (active).
Take `CNCCc1ccccn1`: the activity, negative = inhibition was 7.33% [at 25.6 µM] (inactive).
Turning to `CN(C)[C@@H]1C(=O)C(C(N)=O)=C(O)[C@]2(O)C(=O)C3=C(O)c4c(O)ccc(Cl)c4[C@H](O)[C@H]3C[C@@H]12`, the AC50 entry is “inactive”.
`OC[C@@H]1O[C@@H](n2cnc3c(NC4CCCCC4)ncnc32)[C@@H](O)[C@H]1O`: the AC50 result was “inactive”.
Still for that read-out and setting: the entry for `COc1ccccc1N1CCN(CCN2C(=O)c3ccccc3C(C)(C)C2=O)CC1` is “inactive”.
On the same count and under the same terms, the value for `Cc1ccc(C)n1N1C(=O)/C(=C\c2ccc(Cl)cc2)SC1=S` was “inactive”.
`Cc1cnc(CNc2cc(-c3cccc(C#N)c3)ncn2)cn1`: the AC50 result was “inactive”.
Same read-out and setting: the entry for `N[C@@H](Cn1cc(F)c(=O)[nH]c1=O)C(=O)O` is “inactive”.
On the same count and under the same terms, the entry for `O=c1c(CCc2ccccc2)nc2cnc(Oc3ccccc3)nc2n1C1CC1` is “inactive”; for `Cn1c(=O)c(-c2ccccc2)nc2cnc(OCc3ccccc3)nc21` it is “inactive”; for `CC(C)c1ccc2nc3sc(C(=O)N4CCc5ccccc5C4)c(N)c3cc2c1` it is “inactive”.
In the case of `N#CCCn1c(=O)c(-c2cc(F)cc(F)c2)nc2cnc(N3CCOCC3)nc21`, the AC50 result is “inactive”.
The same measure, in the same setting: the entry for `CCOC(=O)CC(Nc1nc(N2CCOCC2)nc(N2CCOCC2)n1)c1ccccc1Cl` (stereo unspecified) is “inactive”.
As for `CCc1nnc(NC(=O)CCC(=O)N2CCN(c3ccccn3)CC2)s1`, the AC50 result was “inactive”.
Still for that read-out and setting: the value for `Cc1cc(C)cc(-n2c(C)cc(C=C(C#N)C#N)c2C)c1` was “inactive”; that for `Cc1cc(-c2n[nH]c(=S)o2)c(C)n1-c1ccccc1` was “inactive”; that for `O=C(N/N=C/c1ccc(Sc2nc3ccccc3s2)c([N+](=O)[O-])c1)c1ccccn1` was “inactive”.
The same measure, in the same setting: the entry for `COc1ccc2c(c1)CCC1C2CC[C@]2(C)[C@H](NCCCCCCN3C(=O)C=CC3=O)CC[C@@H]12` (stereo partly specified) is “inactive”; for `Cc1cc(C(C)(C)C)cc(CNC2CCCCC2)c1O` it is 0.501 µM (active).
On to `COc1cccc(CNCc2ccc(SC)cc2)c1OC`, for which the AC50 is 3.16 µM (active).
Take `CCCCN1C2=NCCCN2c2ccccc21`: the half-maximal activity concentration (AC50) is 5.01 µM (active).
Consider `CO[C@@H]1COC(=O)[C@H]2CCCN2C(=O)C/C=C\[C@@H](C)[C@H](OC)COC(=O)[C@H]2CCCN2C(=O)C/C=C\[C@H]1C`, for which the activity, negative = inhibition is 9.95% [at 11.4 µM] (inactive).
Consider `CN(C)Cc1ccccc1-c1cc(N(C)Cc2ccco2)ncn1`, for which the AC50 was 7.94 µM (active).
With `CCN1C(=O)[C@H]2[C@H]3[C@H](O)[C@H](O)C/C(=N/OCC(C)C)[C@H]3CC[C@@H]2C1=O`, the activity, negative = inhibition was -6.52% [at 11.4 µM] (inactive).
As for `O=C(COc1cccc2ccccc12)NNC(=O)c1cccs1`, the AC50 result was “inactive”.
As for `C/C(O)=C\c1nc2ccccc2oc1=O`, the AC50 result was “inactive”.
On the same count and under the same terms, the value for `CCOC(=O)N1CCN(S(=O)(=O)c2ccc(C(=O)Nc3ccc(F)cc3F)cc2)CC1` was “inactive”.
Take `Cn1cnc([N+](=O)[O-])c1SCC(=O)O`: the activity, negative = inhibition was -1.18% [at 11.4 µM] (inactive).
`Clc1ccc(CCNc2nc3ccccc3s2)cc1`: the AC50 is 3.55 µM (active).
Consider `CCSC1=C(C#N)C2(CCCCC2)C(C#N)=C(N)N1`, for which the AC50 is 15.8 µM (active).
Take `O=C(NCCC[N+]1=CC=N[C@H]1c1ccccc1)N1CCCc2nc(-c3ccc(Br)cc3)ccc21`: the AC50 was 0.0794 µM (active).
Consider `N=C1CCC[C@@H]1C(=S)SCCC(N)=O`, for which the activity, negative = inhibition is 0.37% [at 11.4 µM] (inactive).
`COc1ccc(C(=O)NC(C)c2cc(OC)c(OC)cc2Br)cc1` (stereo unspecified): the AC50 entry is “inactive”.
Regarding `CCOc1ncnc2c1oc1nc(CC(C)C)c3c(c12)CC(C)(C)OC3`, the AC50 result is “inactive”.
On the same count and under the same terms, the entry for `COc1ccc(Cc2n[nH]c(=O)c3ccccc23)cc1OC` is “inactive”; for `CN(C)c1cc[n+](CC(=O)Nc2cc(C(F)(F)F)ccc2Cl)cc1` it is 0.126 µM (active).
On the same count and under the same terms, the value for `Cc1ccc(-c2nn(-c3ccccc3)cc2/C=N/NS(=O)(=O)c2ccccc2)cc1` was “inactive”; that for `COC(=O)[C@@]1(Cc2ccc(F)cc2)[C@H]2c3cc(C(=O)N4CCCC4)n(CCc4c[nH]c5ccccc45)c3C[C@H]2CN1C(=O)c1ccccc1` was “inactive”.
Still for that read-out and setting: the value for `Cc1nc2cnc(N(C)C)nc2n(Cc2ccc(F)cc2)c1=O` was “inactive”; that for `CCNc1ncc2nc(-c3ccc(Cl)cc3)c(=O)n(Cc3cccc(OC)c3)c2n1` was “inactive”.
Turning to `O=C1NCCN1Cc1cccc(Cl)c1`, the AC50 entry was “inactive”.
On the same count and under the same terms, the value for `OC[C@@H](O)CN1CCN(c2ccccc2)CC1` was “inactive”; that for `c1nc(NCCN2CCOCC2)c2cc(-c3ccc4c(c3)OCO4)ccc2n1` was 7.94 µM (active); that for `N#Cc1cc(-c2ccc(Cl)cc2)cnc1Sc1ccc(F)cc1` was “inactive”.
Same read-out and setting: the value for `O=C(CCN1C(=O)c2cccc3cccc(c23)C1=O)N1CCN(Cc2ccc3c(c2)OCO3)CC1` was 14.1 µM (active); that for `CCN1CCc2c(sc(N)c2C(N)=O)C1` was “inactive”; that for `c1ccc2c(c1)CCCc1cc(NCCN3CCOCC3)nnc1-2` was “inactive”.
With `COc1ccc(-c2noc(C3CCCN(C(=O)c4ccccc4OC)C3)n2)cc1OC` (stereo unspecified), the AC50 result was “inactive”.
Same read-out and setting: the entry for `CCSc1nnc(NC(=O)Cc2ccc(OC)c(OC)c2)s1` is “inactive”; for `O=c1c2ccccc2nc2n1CCc1c-2[nH]c2ccccc12` it is “inactive”; for `O=C(Cc1ccc(S(=O)(=O)N2CCOCC2)s1)Nc1nc2c(s1)CCCC2` it is “inactive”.
In the case of `NCC(=O)Nc1ccc(Cl)cc1C(=O)c1ccc[nH]1`, the activity, negative = inhibition was 3.55% [at 11.4 µM] (inactive).
For `NS(=O)(=O)c1ccc(N=Nc2ccc[nH]c2=O)cc1`, the activity, negative = inhibition is -6.28% [at 11.4 µM] (inactive).
For `CC(C)(C)NC[C@H](O)COc1cccc2c1CCC(=O)N2`, the activity, negative = inhibition was 1.3% [at 25.6 µM] (inactive).
With `CCCCCc1nnc(NC(=O)C(=O)OCC)s1`, the AC50 result was “inactive”.
For `CSc1nc2ccccc2cc1/C=C(\C#N)c1cccc(Cl)c1`, the AC50 entry was “inactive”.
With `CCN(CCCc1ccccc1)CCCc1ccccc1`, the AC50 was 1 µM (active).
On the same count and under the same terms, the value for `Cc1occc1C(=O)NNC(=O)c1ccc(F)cc1` was “inactive”; that for `CC(=O)C1=NOC(CNC(=O)c2c(-c3ccccc3Cl)noc2C)C1` (stereo unspecified) was “inactive”.
